Sampled rows, rich in hits. Any-hit rate of the full collection: about 6.5%.
Lassa entry inh = inhibitors of Lassa virus binding or cell entry; Potency, µM (highest dose often 37.9 µM), inactives show at the highest dose activity change, negative = inhibition, usual class: inhibitors; 300,000 compounds, 1.2% hits; Lassa virus pseudotype entry inhibition, cell reporter; calls by dose curve; tested in HEK293 cells; further: potency means the concentration at half of the fitted maximal effect; nearly all actives have a fitted effect of over 50% in size
HCMV antiviral = inhibitors of human cytomegalovirus; HFF cells, HCMV-luciferase reporter, 72 h; hits give low values; activity change, negative = inhibition, % at 57.5 µM; 410,000 compounds, 4.5% hits; in the data active means activity change below about -60%; inconclusive means no clear call, values can overlap the other calls; inactive means above about -39%
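Two-dose cell screen: HFF monolayers treated with compounds and infected with luciferase-expressing HCMV at 1 PFU/cell, 72 h at 37C, then lysed for luciferase measurement.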
Vaccinia Venus = inhibitors of vaccinia virus (Venus reporter) | AID 720580 | 330,000 compounds, 0.46% hits | Potency, µM (series often up to 36.5 µM), without a hit: at the highest dose activity change, negative = inhibition, most hits filed as inhibitors | Vaccinia virus Venus reporter expression, fluorescence; calls by dose curve; tested in A549 cells; further: potency means the concentration at half of the fitted maximal effect; nearly all actives have a fitted effect of over 30% in size
FMDV antiviral = blocks foot and mouth disease virus | Potency, µM (titrated, usually from 57.9 µM), inactives show at the highest dose activity change, negative = inhibition, usual class: inhibitors | 410,000 compounds, 1.2% hits | FMDV antiviral cell-based qHTS; calls by dose curve; tested in HEK293T cells; further: read-out not given here; potency means the concentration at half of the fitted maximal effect; nearly all actives have a fitted effect of over 45% in size
MARV entry inh = inhibitors of Marburg virus binding or cell entry; Potency, µM (top dose mostly 37.8 µM), without a hit: top-dose activity change, negative = inhibition, hits mostly inhibitors; Marburg virus pseudotyped entry inhibition, cell reporter; 300,000 compounds, 1.8% hits; calls by dose curve; tested in HEK293 cells; further: potency means the concentration at half of the fitted maximal effect
Vaccinia mCherry = vaccinia inhibition (mCherry reporter). Potency, µM (series often up to 36.5 µM), inactives show at the highest dose activity change, negative = inhibition, hits mostly inhibitors. 310,000 compounds, 0.63% hits. Vaccinia virus mCherry reporter infection, fluorescence; calls by dose curve; tested in A549 cells; further: potency means the concentration at half of the fitted maximal effect; nearly all actives have a fitted effect of over 35% in size
Active calls of the source: *; i = inactive; ? = inconclusive; . = not tested or not shown; [ ] = another dose, or the depositor's remark. On the % scale 0 is the no-effect control and ±100 the full control effect.

SMILES	Lassa entry inh	HCMV antiviral	Vaccinia Venus	FMDV antiviral	MARV entry inh	Vaccinia mCherry
Cc1noc(C)c1COc1ccccc1C(=O)N1CCN(S(=O)(=O)c2ccccc2Br)CC1	.	-86*	.	?	.	.
O=C(NCc1ccco1)C1=CN2CCN(Cc3ccccc3)C(=O)N=C2O1	.	0	.	.	.	.
COc1ccccc1C=NNc1ccc([N+](=O)[O-])cn1	17%	20	-1%	2%	0%	-15%
C=CCN1C(c2ccc(Br)cc2)=CS/C1=C(\C#N)c1nnc(N2CCOCC2)n1-c1ccccc1	?	-8	0%	?	?	-3%
O=C(CNC(=O)c1cccs1)c1ccc([N+](=O)[O-])cc1	0%	28	-13%	14%	?	-18%
CN(C(=O)CSc1nc2ccc(NC(=O)c3ccc(F)cc3)cc2s1)c1ccccc1	?	-81*	-28%	?	?	-13%
CN(C)CC(C)(O)c1ccc2c(c1)CN(C(=O)c1ccc(-n3cccn3)cc1)CCO2 (configuration not stated)	.	.	10%	-1%	.	-6%
O=C(Oc1c(CN2CCOCC2)cc(Cl)c2cccnc12)c1ccccc1Br	.	-67*	.	-20%	.	.
Clc1ccc(C(Cn2ccnc2)OCc2csc3c(Cl)cccc23)c(Cl)c1 (configuration not stated)	.	10	-26%	-2%	.	-13%
OC[C@H]1O[C@H](c2ccccc2)C=C[C@H]1OCc1cccc(Br)c1	.	.	.	.	-11%[14.2 µM]	.
COc1ccc(Cl)cc1C(=O)NCCS(=O)(=O)N1CCN(c2ccccc2OC)CC1	-13%[46.1 µM]	-20	-27%	8.9µM*	.	?
COc1ccc(-c2csc3ncnc(N4CCN(c5cccc(OC)c5)CC4)c23)cc1	-6%	-24	-4%	?	?	-14%
CN[C@H]1CCc2cc(OC)c(OC)c(OC)c2-c2ccc(OC)c(=O)cc21	.	-95*	?	-8%	.	?
CCc1c(C)sc(NC(=O)c2cc(-c3ccc(O)cc3)on2)c1C#N	.	-61*	-10%	-5%	.	i
O=C(CSCC(=O)NN=Cc1ccccc1O)NN=Cc1ccccc1O	?	-13	?	56%	?	?
COc1ccc(-c2ccc(C(C)=O)cc2)cc1[C@H]1[C@H]2C=CC[C@@H](C)[C@@H]2C(=O)N1Cc1ccccc1	.	-90*	?	9%	.	?
O=C(NC1CCCCC1)C(c1cccnc1)N(C(=O)CCl)c1ccc(F)cc1 (configuration not stated)	?	-99*	?	?	?	7.9µM*
CCN(CC)CCNC(=O)c1ccc(NC(=O)c2cn(-c3ccccc3)nc2-c2cccs2)cc1	.	-98*	.	-22%	.	.
O=C(c1ccccc1)c1ccc2ccccc2c1	3%[46.1 µM]	-17	1%	30%	6%[46.1 µM]	i
N#C/C(=N\Nc1cccc(Cl)c1)C(=O)c1ccccc1	?	-87*	.	18%	?	.
Cc1nn(C)c(C)c1S(=O)(=O)N1CCC(C(=O)NCCC2=CCCCC2)CC1	.	?	-10%	-11%	0%	6%
Cn1c(=O)[nH]c2c(cnn2C)c1=O	2%	-98*	-9%	-11%	3%	-14%
C[C@H](CO)N1C[C@H](C)[C@@H](CN(C)S(=O)(=O)c2ccc(F)cc2)Oc2cc(Br)ccc2S1(=O)=O	.	-2	.	.	.	.
COc1ccc(NC(=O)c2sc3nc4c(cc3c2N)CN(C(C)C)CC4)c(OC)c1	3%[46.1 µM]	-35	-12%	?	-1%[46.1 µM]	-20%
N=c1ccn(Cc2ccc(Cl)cc2Cl)cc1	?	-97*	?	?	-12%	.
COc1cccc(CC(=O)N2CCc3nc(-c4ccccc4)c4c(c3C2)CO[C@@H](C)C4)c1	.	.	.	.	-3%[14.2 µM]	.
Cc1nc2scc(-c3ccc(C(C)(C)C)cc3)c2c(=O)n1N	1%[46.1 µM]	-78*	-16%	-28%	?	-14%
C=C(C)C(=O)C=CCCCC=CC(=O)OCC	.	.	.	.	7%[14.2 µM]	.
O=C(Nc1ccc(Oc2ccccc2)cc1)C1CCN(c2c3c(nc4ncnn24)CCC3)CC1	21µM*	-101*	.	8.9µM*	?	.

From PubChem BioAssay
